About 83,000 compounds went through this panel and 20% of them were active in at least one assay; those are over-represented in the sample as a whole.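 The test compound was applied at a single concentration to cells in 96-well plates for 48 hours, and percent growth was recorded.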 A number with no mark means an inactive call. Active and inactive are the calls of the source. How the source made its calls: active means growth percent below 10; inactive means the rest.
Columns and labels:
Assay in all cases: NCI-60 one-dose screen, 48 h (100 = growth as untreated, 0 = no growth, -100 = all killed)
Details in all cases: 10 µM unless noted
EKVX NSCLC = test system: EKVX NSCLC
SN12C renal = test system: SN12C renal
UO-31 renal = test system: UO-31 renal
TK-10 renal = test system: TK-10 renal
ACHN renal = test system: ACHN renal
CAKI-1 renal = test system: CAKI-1 renal
CCRF-CEM leukemia = test system: CCRF-CEM leukemia
MOLT-4 leukemia = test system: MOLT-4 leukemia
SR leukemia = test system: SR leukemia
RPMI-8226 leukemia = test system: RPMI-8226 leukemia
OVCAR-8 ovarian = test system: OVCAR-8 ovarian
OVCAR-5 ovarian = test system: OVCAR-5 ovarian
OVCAR-4 ovarian = test system: OVCAR-4 ovarian
SK-OV-3 ovarian = test system: SK-OV-3 ovarian
IGROV1 ovarian = test system: IGROV1 ovarian
OVCAR-3 ovarian = test system: OVCAR-3 ovarian
HS 578T breast = test system: HS 578T breast
NCI/ADR-RES ovarian = test system: NCI/ADR-RES ovarian
T-47D breast = test system: T-47D breast
A498 renal = test system: A498 renal

Row | Structure (SMILES) | growth (EKVX NSCLC) | growth (SN12C renal) | growth (UO-31 renal) | growth (TK-10 renal) | growth (ACHN renal) | growth (CAKI-1 renal) | growth (CCRF-CEM leukemia) | growth (MOLT-4 leukemia) | growth (SR leukemia) | growth (RPMI-8226 leukemia) | growth (OVCAR-8 ovarian) | growth (OVCAR-5 ovarian) | growth (OVCAR-4 ovarian) | growth (SK-OV-3 ovarian) | growth (IGROV1 ovarian) | growth (OVCAR-3 ovarian) | growth (HS 578T breast) | growth (NCI/ADR-RES ovarian) | growth (T-47D breast) | growth (A498 renal)
1 | COc1ccc(-c2cncn2-c2ccc(-c3nc4cc(OC)c(OC)c(OC)c4s3)cc2)cc1N | 58.4% | 72.4% | 16.1% | 83.3% | 59.6% | 30.4% | 45.9% | 40% | 43.4% | 62.2% | 37.1% | 96.4% | 46.7% | 103% | 58.8% | 44.2% | 74.7% | 52.4% | 50.5% | 
2 | Clc1ccc(-n2cnc3c(Cl)ncnc32)cc1Cl | 88.5% | 100% | 114% | 89.3% | 95.7% | 28.4% |  | 82.6% | 19.5% |  | 88% | 82.5% | 103% | 99.8% | 54.6% | 98.9% |  | 107% | 82.2% | 
3 | COc1ccc(C(=O)C(C)Br)cc1OC (configuration not stated) | 98.4% | 72.9% | 71.8% | 101% | 80.3% | 60.1% | 26.7% | 71.3% | 18.6% | 85.5% | 88.3% | 84.7% | 84% | 115% | 76.5% | 61.5% | 95.2% | 96.1% | 82.6% | 
4 | COc1cc(/C=C/C(=O)Nc2cccnc2Nc2cc(OC)c(OC)c(OC)c2)cc(OC)c1OC | 92% | 76.1% | 89.8% | 116% | 96.5% | 82.3% | 66.1% | 94.1% | 92.5% | 66.9% | 84.1% | 99.3% | 92.7% | 112% | 112% | 114% | 96.6% | 83.5% | 100% | 
5 | Clc1nc(Cl)c2ncn(-c3ccccc3)c2n1 | 73.3% | 82% | -77.3% (active) | 71.9% | 68.6% | -79.9% (active) | 80.3% | 44.2% | 39% | 108% | 51.4% | 102% |  | 88.4% | -48.8% (active) | 54.9% | 12.4% | 92.6% | 50.6% | 
6 | C=CCOc1ccc2c(c1)CC[C@@H]1[C@@H]2CC[C@@]2(C)[C@H]1CC[C@]2(C)O | 82% | 96.7% | 92.6% | 56.7% | 85.8% |  | 70.7% | 72.5% | 58% | 51.8% | 66.4% | 75.3% | 89.4% | 93.9% | 104% | 111% | 93% | 90.5% | 79.9% | 90.5%
7 | O=C1/C(=N/O)CCc2ccccc21 | 88.8% | 96.1% | 66.4% | 151% | 88.9% | 102% | 4.19% (active) |  | 113% | 72.9% | 95.6% | 108% | 85.7% | 100% | 69.5% | -6.51% (active) | 95% | 102% | 100% | 
8 | CC/C(=C\c1ccc(N(C)C)cc1)c1ccncc1 | 63.5% | 52.6% | 57.6% | 73.6% | 59.4% | 43.4% |  | 38.7% | 22.8% |  | 54.7% | 74% | 69.5% | 74.6% | 49.7% | 42.3% |  | 8.26% (active) | 40% | 
9 | CC(C)(C)c1ccc(S(=O)(=O)O)s1 | 92.7% | 97.7% | 40.1% | 110% | 96.3% |  | 102% | 76.1% | 73.1% | 95.9% | 108% | 96.3% | 96.6% | 101% | -12.6% (active) | 115% | 88.8% | 106% | 97.9% | 95.4%
10 | Cc1nc(N)[nH]c(=O)c1C | 100% | 87.4% | 107% | 137% | 111% |  | 94.7% | 150% | 92.2% | 83.7% | 105% | 98.3% | 111% | 99.4% | 9.58% (active) | 121% | 183% | 91% | 83% | 216%
11 | O=c1ccn(C2CCCO2)c(=O)[nH]1 (configuration not stated) | 107% | 109% | 95.4% | 120% | 98.7% | 110% | 97% | 97.7% | 114% | 108% | 102% | 111% | 119% | 112% | 114% | 115% | 112% | 110% | 105% | 
12 | Cc1nc2cc(NC(=O)CN3CCN(CCN4C(=O)c5cccc6cccc(c56)C4=O)CC3)ccc2s1 | 69.9% | 39.8% | 53.6% | 87.9% | 33.9% | 72.9% | 31.7% |  | 22% | 28.9% | 30.2% | 72% | 61.4% | 66.3% | 44% | 74.3% | 69.5% | 45.9% | 50.7% | 
13 | COc1ccc(/C=C/C(=O)Nc2cccnc2Nc2ccc(F)cc2)cc1 | 88.4% | 89.3% | 95.4% | 113% | 104% | 86.5% | 112% | 80.1% | 88.7% | 88.6% | 92.7% | 104% | 91.1% | 101% | 117% | 112% | 103% | 93.1% | 87.7% | 
14 | COC(=O)C[C@@H]1CC=CC(=O)/C1=C(O)/C=C/c1ccccc1 | -30.8% (active) | -41.5% (active) | -80.8% (active) | -23.7% (active) | -83.3% (active) | -82.9% (active) | 10.8% | 3.09% (active) | 5.6% (active) | 31.3% | 10.6% | -83.8% (active) | -10.7% (active) | 32.6% | -72.9% (active) | -92.5% (active) | 12.5% | 17.6% | -6.15% (active) | 
